Reference: PubChem BioAssay
The source made the active and inactive calls.

Legend:
[1] = resazurin metabolic signal in HepG2 cells – cell-based, resazurin fluorescence, 24 h, PK04 Diversity Set, profiling panel (AID 1172); conditions: HepG2 viability, higher = more signal
[2] = budding yeast growth changes without added modifier – OD600, strain BY4716, 24 h, basal condition, primary screen (AID 1173); conditions: S. cerevisiae BY4716 growth, OD600, 24 h; higher = more signal, called active from +8 up or from −8 down
[3] = viability profiling in MM1S myeloma cells – cell-based, resazurin fluorescence, basal, 24 h, PK04 Diversity Set, profiling panel (AID 1174); conditions: higher = more signal, called active from +8 up or from −8 down;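 further: MM1S multiple myeloma cell line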
[4] = biological target: Dihydroorotate dehydrogenase (quinone), mitochondrial (Plasmodium falciparum (isolate 3D7)) (UniProt Q08210); experiment: inhibition of P. falciparum DHODH – biochemical, C-terminal His tag, absorbance 600 nm, primary screen (AID 1175); conditions: PfDHODH enzyme, DCIP absorbance 600 nm; higher = more signal, called active from +8 up or from −8 down;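 further: recombinant parasite enzyme with a five histidine tag at its C terminus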
[5] = growth modulation of vineyard yeast isolate – strain RM11-1a, OD600, basal, 24 h, primary screen (AID 1177);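 further: cultures grown under basal conditions with no added stressor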; conditions: S. cerevisiae RM11-1a growth, OD600, 24 h; higher = more signal, called active from +8 up or from −8 down
[6] = growth of efflux-deficient E. coli DRC39 – strain DRC39, OD650, 24 h, E. coli filamentation inducers, primary screen (AID 1178);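 further: growth measured as culture turbidity by optical density at 650 nm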; conditions: E. coli DRC39 acrAB, higher = more signal, called active from +8 up or from −8 down
[7] = growth of efflux-deficient E. coli DRC39 – strain DRC39, OD650, 48 h, E. coli filamentation inducers, primary screen (AID 1179);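 further: screen aims at cell division blockers that make cells filament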; conditions: E. coli DRC39 delta-acrAB growth, higher = more signal, called active from +8 up or from −8 down
[8] = viability profiling in RPMI8226 myeloma cells – cell-based, resazurin fluorescence, basal, 24 h, PK04 Diversity Set, profiling panel (AID 1180); conditions: higher = more signal;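 further: RPMI8826 multiple myeloma cell line at 5000 cells per well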
[9] = biological target: E3 ubiquitin-protein ligase XIAP (Homo sapiens) (UniProt P98170); experiment: small molecules binding XIAP protein – biophysical, small-molecule microarray, fluorescence 635 nm, primary screen (AID 1181); conditions: higher = more signal;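 further: score merges 667 nm emission and signal to noise over triplicate slides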
[10] = test system: XIP peptide (Xip251-270) binding; experiment: XIP fragment 251-270 binding compounds – biochemical, small-molecule microarray, fluorescence 635/667 nm, 0.1 µg/mL protein, primary screen (AID 1182); conditions: fluorescent protein binding, 635 nm, higher = more signal, called active from +8 up or from −8 down
XIP peptide (Xip251-270) = experiment: compounds binding XIP fragment 251-270 – biochemical, small-molecule microarray, fluorescence 635/667 nm, 0.5 µg/mL protein, primary screen (AID 1183); conditions: fluorescence 635 nm, higher = more signal
[11] = blood-stage malaria parasite viability loss – strain 3D7, DAPI fluorescence, 100 nL, primary screen (AID 1184);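 further: parasites grown inside human red blood cells in medium with human serum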; conditions: P. falciparum 3D7 growth, 3 d, higher = more signal
[12] = biological target: Homeobox protein Hox-A13 (Mus musculus) (UniProt Q62424); experiment: disruptors of Hoxa13 oligonucleotide interaction – biochemical, fluorescence polarization, labeled oligonucleotide, primary screen (AID 1185); conditions: Hoxa13:DNA binding, 15 min, higher = more signal, called active from +8 up or from −8 down
Homeobox protein Hox-A13 (Mus musculus), sequence (Q62424 whole entry, looked up): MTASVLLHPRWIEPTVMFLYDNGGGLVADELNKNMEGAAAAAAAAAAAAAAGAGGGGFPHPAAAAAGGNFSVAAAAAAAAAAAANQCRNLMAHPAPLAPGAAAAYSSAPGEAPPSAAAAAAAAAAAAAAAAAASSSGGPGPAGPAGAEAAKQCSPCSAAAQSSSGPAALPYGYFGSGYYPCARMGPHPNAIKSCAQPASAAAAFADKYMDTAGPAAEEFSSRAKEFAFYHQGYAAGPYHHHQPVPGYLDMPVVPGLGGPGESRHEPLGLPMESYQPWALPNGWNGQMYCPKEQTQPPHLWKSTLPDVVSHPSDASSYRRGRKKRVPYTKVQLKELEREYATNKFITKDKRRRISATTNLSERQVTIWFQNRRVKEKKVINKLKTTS

E3 ubiquitin-protein ligase XIAP (Homo sapiens), sequence (P98170 whole entry, looked up, the tested form may be a part): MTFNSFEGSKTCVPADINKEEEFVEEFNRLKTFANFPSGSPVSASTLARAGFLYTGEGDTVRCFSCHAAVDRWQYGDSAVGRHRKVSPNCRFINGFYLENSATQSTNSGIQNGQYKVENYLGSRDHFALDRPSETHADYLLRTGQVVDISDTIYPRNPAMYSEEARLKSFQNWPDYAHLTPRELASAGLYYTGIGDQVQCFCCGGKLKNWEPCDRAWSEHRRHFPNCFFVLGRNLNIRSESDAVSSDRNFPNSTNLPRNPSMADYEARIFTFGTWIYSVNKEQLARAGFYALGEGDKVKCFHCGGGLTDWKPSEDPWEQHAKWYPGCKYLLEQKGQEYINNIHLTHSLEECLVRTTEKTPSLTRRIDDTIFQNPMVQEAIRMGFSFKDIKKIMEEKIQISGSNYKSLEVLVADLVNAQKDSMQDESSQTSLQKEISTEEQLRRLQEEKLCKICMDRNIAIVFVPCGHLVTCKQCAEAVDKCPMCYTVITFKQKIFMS
Dihydroorotate dehydrogenase (quinone), mitochondrial (Plasmodium falciparum (isolate 3D7)), sequence (Q08210 whole entry, looked up): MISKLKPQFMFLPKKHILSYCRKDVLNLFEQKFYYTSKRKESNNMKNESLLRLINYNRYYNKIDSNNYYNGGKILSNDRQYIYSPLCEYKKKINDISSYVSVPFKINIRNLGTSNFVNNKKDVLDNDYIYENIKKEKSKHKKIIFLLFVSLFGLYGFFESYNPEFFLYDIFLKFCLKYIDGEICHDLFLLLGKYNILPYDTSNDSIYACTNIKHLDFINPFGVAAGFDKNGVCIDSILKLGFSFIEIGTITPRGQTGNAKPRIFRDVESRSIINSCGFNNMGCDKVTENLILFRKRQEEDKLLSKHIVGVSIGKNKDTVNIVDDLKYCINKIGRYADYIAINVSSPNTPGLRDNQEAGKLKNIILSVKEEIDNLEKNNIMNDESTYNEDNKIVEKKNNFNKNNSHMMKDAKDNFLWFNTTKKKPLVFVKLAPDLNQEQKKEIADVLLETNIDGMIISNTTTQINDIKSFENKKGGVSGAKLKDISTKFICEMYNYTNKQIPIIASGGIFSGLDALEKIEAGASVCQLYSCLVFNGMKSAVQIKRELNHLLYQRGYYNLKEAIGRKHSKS

CO[C@@H]1COC(=O)[C@H](C)NC(=O)CC=C[C@@H](C)[C@H](NS(=O)(=O)c2ccc(C)cc2)COC(=O)CC=C[C@@H]1C
z-score [1]: 0.825 | z-score [2]: -0.364 (inactive) | z-score [3]: 0.507 (inactive) | composite z-score [4]: 0.605 (inactive) | z-score [5]: 0.655 (inactive) | z-score [6]: 0.798 (inactive) | z-score [7]: 0.547 (inactive) | z-score [8]: 0.271 | composite z-score [9]: -0.0835 | composite z-score [10]: -0.44 (inactive) | composite z-score (XIP peptide (Xip251-270)): -0.507 | z-score [11]: 0.635 | z-score [12]: 0.769 (inactive)

CO[C@H]1COC(=O)[C@H](C)NC(=O)CC=C[C@@H](C)[C@H](NS(=O)(=O)c2ccc(C)cc2)COC(=O)CC=C[C@@H]1C
z-score [1]: 0.072 | z-score [2]: -1.57 (inactive) | z-score [3]: 1.19 (inactive) | composite z-score [4]: -0.253 (inactive) | z-score [5]: -0.724 (inactive) | z-score [6]: 0.127 (inactive) | z-score [7]: -0.244 (inactive) | z-score [8]: 0.945 | composite z-score [9]: 0.023 | composite z-score [10]: -0.132 (inactive) | composite z-score (XIP peptide (Xip251-270)): 0.407 | z-score [11]: -0.266 | z-score [12]: -1.62 (inactive)

C[C@H]1COC(=O)[C@@H]2CCCN2C(=O)[C@@H](C)COC(=O)[C@@H]2CCCN2C1=O
z-score [1]: 0.678 | z-score [2]: -0.978 (inactive) | z-score [3]: 0.93 (inactive) | composite z-score [4]: -0.0223 (inactive) | z-score [5]: -0.691 (inactive) | z-score [6]: 0.825 (inactive) | z-score [7]: -0.0322 (inactive) | z-score [8]: 0.73 | composite z-score [9]: -0.294 | composite z-score [10]: -0.0153 (inactive) | composite z-score (XIP peptide (Xip251-270)): 0.454 | z-score [11]: -0.12 | z-score [12]: -5.05 (inactive)

C=CCc1cccc([C@H]2N[C@H](C(=O)O)CC[C@@H]2C)c1
z-score [1]: 0.615 | z-score [2]: 0.182 (inactive) | z-score [3]: 0.948 (inactive) | composite z-score [4]: 1.09 (inactive) | z-score [5]: 1.14 (inactive) | z-score [6]: 0.0903 (inactive) | z-score [7]: 0.129 (inactive) | z-score [8]: 1.02 | composite z-score [9]: -0.0476 | composite z-score [10]: 0.517 (inactive) | composite z-score (XIP peptide (Xip251-270)): 0.921 | z-score [11]: -0.441 | z-score [12]: 0.811 (inactive)

C[C@@H]1CC[C@H]2C(=O)N3CCC[C@H]3C(=O)N2[C@H]1c1ccc(Br)cc1
z-score [1]: 1.55 | z-score [2]: -0.654 (inactive) | z-score [3]: 0.864 (inactive) | composite z-score [4]: 0.238 (inactive) | z-score [5]: 0.393 (inactive) | z-score [6]: 0.898 (inactive) | z-score [7]: 0.8 (inactive) | z-score [8]: 0.506 | composite z-score [9]: -0.193 | composite z-score [10]: 0.557 (inactive) | composite z-score (XIP peptide (Xip251-270)): -0.374 | z-score [11]: 0.371 | z-score [12]: 0.0636 (inactive)

CO[C@H]1COC(=O)CC=C[C@H](C)COC(=O)[C@@H](OCc2ccccc2)C=C[C@@H]1C
z-score [1]: -0.103 | z-score [2]: -0.348 (inactive) | z-score [3]: 1.46 (inactive) | composite z-score [4]: -2.5 (inactive) | z-score [5]: -1.22 (inactive) | z-score [6]: 0.566 (inactive) | z-score [7]: 0.171 (inactive) | z-score [8]: 0.627 | composite z-score [9]: -0.22 | composite z-score [10]: 0.225 (inactive) | composite z-score (XIP peptide (Xip251-270)): 0.547 | z-score [11]: -1.58 | z-score [12]: 1.89 (inactive)

COc1cc([C@@H]2N[C@H](C(=O)O)Cc3c2[nH]c2ccccc32)cc(OC)c1OC
z-score [1]: 0.384 | z-score [2]: -0.61 (inactive) | z-score [3]: 1.39 (inactive) | composite z-score [4]: -1.7 (inactive) | z-score [5]: -0.8 (inactive) | z-score [6]: -0.105 (inactive) | z-score [7]: 0.197 (inactive) | z-score [8]: 1.03 | composite z-score [9]: -0.227 | composite z-score [10]: -0.374 (inactive) | composite z-score (XIP peptide (Xip251-270)): 0.564 | z-score [11]: -0.0372 | z-score [12]: -1.66 (inactive)

CSCC[C@@H]1NC(=O)CC=C[C@@H](C)COC(=O)[C@H](CCSC)NC(=O)CC=C[C@@H](C)COC1=O
z-score [1]: 0.413 | z-score [2]: -1.37 (inactive) | z-score [3]: 0.94 (inactive) | composite z-score [4]: 0.576 (inactive) | z-score [5]: -1.46 (inactive) | z-score [6]: -0.251 (inactive) | z-score [7]: -0.407 (inactive) | z-score [8]: 0.613 | composite z-score [9]: -0.243 | composite z-score [10]: 0.223 (inactive) | composite z-score (XIP peptide (Xip251-270)): -0.467 | z-score [11]: -0.145 | z-score [12]: 1.03 (inactive)
